Drawing on PubChem BioAssay (NCATS), this text covers Potency and activity (max response) for 7 compounds.

Experiment [1] in a line: Viability qHTS for spleen associated tyrosine kinase inhibitor (SYKi) drug resistant MV4-11 cells (AID 1963824). Also: nearly all actives have a fitted effect of over 35% in size. In outline: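 SYK-inhibitor-resistant MV4-11 AML cells were seeded at 500 per well onto compound and cultured 72 hours (37 °C, 5% CO2). CellTiter-Glo was then added, and after 10 min at room temperature, luminescence gave viability.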
Experiment [2] is described as follows: Quantitative highthroughput screen to assess conditional lethalithy of SEM cells grown in RPMI1640 with unreated serum (RPMI+s) (AID 1963883). Also: nearly all actives have a fitted effect of over 35% in size. The gist of the method:
(§1)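 Each medium arm—HPLM with 10% dialyzed FBS, or RPMI1640 with 5 mM glucose and 10% untreated or dialyzed FBS—was screened against an 11-point, 3-fold compound titration for 48 h at 37 °C, with CellTiter-Glo luminescence as endpoint.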

Experiment [3] in a line: Quantitative highthroughput screen to assess conditional lethalithy of SEM cells grown in RPMI1640 with dialyzed fetal bovine serum (RPMI+ds) (AID 1963884). Also: nearly all actives have a fitted effect of over 35% in size. In outline:
as §1

Experiment [4] can be described thus: Cellular viability qHTS for adrenocortical cancer (ACC) cell line NCI-H295R (AID 1963990). Also: nearly all actives have a fitted effect of over 60% in size. The gist of the method:
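CellTiter-Glo ATP luminescence, read 48 h after compound addition, measured viability of NCI-H295R adrenocortical cells grown serum-free with ITS. Final concentrations spanned up to 46 uM. Data normalized to DMSO and doxorubicin, fitted for IC50 and maximal response.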

The nature of experiment [5]: Quantitative highthroughput screen to assess conditional lethalithy of SEM cells grown in Human Plasma-Like Medium with dialyzed fetal bovine serum (HPLM+ds) (AID 1963882). Also: nearly all actives have a fitted effect of over 35% in size. The gist of the method: as §1
Experiment [6] is described as follows: Cellular viability qHTS for adrenocortical cancer (ACC) cell line SW-13 (AID 1963989). Also: nearly all actives have a fitted effect of over 65% in size.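 As to activity (max response): cells grown in serum-free medium with ITS supplement; % is scaled to controls: 0 for no effect and ±100 for the full control effect.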 The settings on record: SW-13 ACC cells viability, CellTiter-Glo, 48 h; activity (max response): active compounds read low. The gist of the method:
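Viability was read as CellTiter-Glo luminescence after 48 h compound treatment (up to 46 uM final) of SW-13 cells grown serum-free; titration curves were fit with a four-parameter logistic model to give IC50 and efficacy.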

Experiment [7] in a line: Quantitative highthroughput screen to assess conditional lethalithy of P12 Ichikawa cells grown in Human Plasma-Like Medium with dialyzed fetal bovine serum (HPLM+ds) (AID 1963879). Also: nearly all actives have a fitted effect of over 35% in size. As to Viability: series mostly up to about 46 µM. The following applies: Potency: viability. The gist of the method: as §1
Experiment [8] in a line: Quantitative highthroughput screen to assess conditional lethalithy of P12 Ichikawa cells grown in RPMI1640 with dialyzed fetal bovine serum (RPMI+ds) (AID 1963880). Also: nearly all actives have a fitted effect of over 35% in size. The following applies: Potency: P12-Ichikawa viability. In outline:
as §1

A short description of experiment [9]: Quantitative highthroughput screen to assess conditional lethalithy of P12 Ichikawa cells grown in RPMI1640 with untreated serum (RPMI+s) (AID 1963881). Also: nearly all actives have a fitted effect of over 35% in size. The following applies: Potency: viability. In outline:
as §1

SMILES strings stand for the structures. Where “and” joins values, the source holds several entries; their conditions need not be identical. Equal entries are not always repeated. Records with an inconclusive call do not appear. Values without a mark were called inactive. Calls of active or inactive are those of the source. Calls follow the shape of the dose curve; as a rule, active = well fitted curve in the direction sought with a large enough effect; inconclusive = small, poorly fitted or top-dose-only effect, or another doubt; inactive = no such curve, though single readings can be large; an effect the other way counts as inactive or inconclusive.
Potency is read from the fitted curve at half-maximal effect.

On to `CC(=O)c1c(C)c2cnc(Nc3ccc(N4CCNCC4)cn3)nc2n(C2CCCC2)c1=O`, for which the Potency in experiment [1] was 184 nM (active) and 5.25 µM (active); in experiment [2], 4.69 µM (active); in experiment [3], 5.26 µM (active); in experiment [4], 25.1 µM (active).

With `CCN(CC)CCCCNc1ncc2cc(-c3cc(OC)cc(OC)c3)c(NC(=O)NC(C)(C)C)nc2n1`, the Potency was 5.8 µM (active) and 9.34 µM (active) in experiment [1]; 14.8 µM (active) in experiment [5]; 16.6 µM (active) in experiment [2]; 28.2 µM (active) in experiment [6]; 25.1 µM (active) in experiment [4].

Consider `CCOC(=N)c1nc2ccc3ncnc(Nc4cc(F)c(F)cc4Cl)c3c2s1`, for which the Potency in experiment [1] is 7.42 µM (active). Also, the activity (max response) in [6] was -16.7%.

Turning to `COc1ccccc1[C@H](c1cccc2ccccc12)[C@@](C)(C#N)C(=O)N1CCC(c2cccc(C(F)(F)F)c2)CC1`, the Potency in experiment [1] was 8.33 µM (active); in experiment [7] it was 16.6 µM (active). In experiment [6], the activity (max response) is -5.9%. Besides, the Potency entry in experiment [4] was “inactive”.

In the case of `O=C(Nc1cccc(C(F)(F)F)c1)Nc1cc(S(=O)(=O)NC2CC2)ccc1-c1ccsc1`, the Potency in experiment [1] is 7.42 µM (active); in [6], 28.2 µM (active); in experiment [4], 31.6 µM (active). Also, in experiment [7], the Potency result was “inactive”.

With `O=C1c2c(O)ccc(O)c2C(=O)c2c(NCCNCCO)ccc(NCCNCCO)c21`, the Potency in experiment [1] was 59.6 nM (active) and 20.9 nM (active); in [8], 0.332 µM (active); in experiment [9] it was 0.264 µM (active); in [5], 0.332 µM (active); in experiment [2], 0.235 µM (active); in experiment [3], 0.332 µM (active). Besides, the Potency in experiment [6] was 1.16 µM (active) and 2.51 µM (active); in [4] it was 4.11 µM (active) and 3.98 µM (active).

Consider `Cc1cc(-c2ccc(CC(=O)Nc3ccc(-c4cccnc4)cc3)cc2)ccn1`, for which the Potency was 11.8 µM (active) in [1]; 6.62 µM (active) in experiment [7]; 10.5 µM (active) in [8]; 16.6 µM (active) in experiment [9]; 6.62 µM (active) in experiment [5]; 10.5 µM (active) in experiment [2]. Besides, in experiment [3], the Potency was 8.33 µM (active). For the same compound, the activity (max response) in [6] is -19.6%. Also, the Potency entry in [4] was “inactive”.
